Measured values as given in PubChem BioAssay AID2551 (National Center for Advancing Translational Sciences (NCATS), 2010).
The whole screen tested about 310,000 compounds, of which about 17,000 (5.5%) were called active. Not shown: some 11% with an inconclusive outcome. This is one part of a sample in which actives are shown more often than they occur. Values without a mark were called inactive. Calls follow the shape of the dose curve; as a rule, active = well fitted inhibition curve with a large enough effect; inconclusive = small, poorly fitted or top-dose-only effect, or effect the other way; inactive = no such curve, though single readings can be large or run the other way.

The molecules below were run against Nuclear receptor ROR-gamma (Mus musculus) (UniProt P51450) (assay: qHTS for inhibitors of ROR gamma transcriptional activity). Details: Drosophila S2 Gal4-RORgamma UAS-luciferase reporter, 20 h; series mostly up to 53.6 µM; activity change, negative = inhibition: at the top concentration.
Method in brief: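 Drosophila S2 cells stably expressing Gal4-DBD/mouse RORγ fusion under metallothionein promoter plus UAS-luciferase; compound 1 h, then 700 uM CuSO4 induction for 20 h at ambient temperature; inhibition read as reduced luminescence.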
% is scaled to controls: 0 for no effect and ±100 for the full control effect; potency is read from the fitted curve at half-maximal effect.
Also: nearly all actives have a fitted effect of over 60% in size.

Nuclear receptor ROR-gamma (Mus musculus), sequence (P51450 whole entry, looked up, the tested form may be a part): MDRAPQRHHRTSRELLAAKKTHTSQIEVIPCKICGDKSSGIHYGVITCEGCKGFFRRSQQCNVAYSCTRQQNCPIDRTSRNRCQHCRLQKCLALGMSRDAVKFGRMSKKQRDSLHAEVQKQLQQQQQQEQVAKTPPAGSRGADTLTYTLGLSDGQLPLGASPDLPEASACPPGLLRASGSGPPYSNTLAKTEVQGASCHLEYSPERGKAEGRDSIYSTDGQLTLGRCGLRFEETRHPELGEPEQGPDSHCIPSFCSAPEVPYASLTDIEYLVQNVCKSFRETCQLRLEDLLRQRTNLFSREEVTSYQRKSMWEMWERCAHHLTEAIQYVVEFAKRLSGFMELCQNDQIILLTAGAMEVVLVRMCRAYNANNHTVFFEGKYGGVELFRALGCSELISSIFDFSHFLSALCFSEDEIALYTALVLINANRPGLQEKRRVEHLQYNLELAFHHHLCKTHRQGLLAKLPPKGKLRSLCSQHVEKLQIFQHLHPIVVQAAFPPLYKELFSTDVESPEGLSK

Point of comparison: CCOc1ccc(C(O)Cc2nc3ccccc3n2C)cc1 (stereo unspecified), “activity change, negative = inhibition” value 11.9%. Against it:
- Nc1nc(SCc2cccc(Br)c2)n[nH]1 — lower, -10.9%
- Cc1ccc(SCc2c(C(=O)N/N=C/c3cccnc3)nnn2-c2nonc2N)cc1 — higher, 27.5%
- Cc1ccc(SCc2c(C(=O)N/N=C/C3CC=CCC3)nnn2-c2nonc2N)cc1 (stereo unspecified) — lower, -43.2%
- C=CCOc1ccccc1NC(=O)CN1C(=O)CNC1=O — lower, -31.8%
- CN(C)S(=O)(=O)c1cccc(NC(=S)N/N=C/C(=O)c2ccccc2)c1 — higher, 21.3%
- CN(C)S(=O)(=O)c1cccc(NC(=O)Cc2ccsc2)c1 — higher, 16.2%
- O=C(Nc1ccccc1)C1CCN(C(=O)c2ccc(Br)cc2)CC1 — lower, 1.33%
- O=C(NCCc1ccccc1Cl)C1CCC(=O)N(CCCc2ccccc2)C1 (stereo unspecified) — lower, 4.06%
- CC1CC(C)CN(CCOc2cccc3ccccc23)C1 (stereo unspecified) — lower, -13.7%
- C=C(C)COc1ccc(-c2nc(N)ncc2-c2ccccc2OC)c(O)c1 — higher, 21.4%
- COc1ccc(-c2c(-c3ccc(OC)cc3O)nc(C)nc2C(F)(F)F)cc1 — lower, -5.38%
- CCOc1ccc(-c2nc(N)ncc2-c2ccccc2OC)c(O)c1 — higher, 28.4%
- CC(=O)COc1ccc2c(-c3ccccc3)cc(=O)oc2c1 — lower, -5.52%
- Cc1noc(C)c1COC(=O)COc1ccc(-c2ccccc2)cc1 — lower, -18.9%
- COc1ccc(OC)c(-c2csc(-c3cccs3)n2)c1 — lower, 2.01%
- COc1ccc(CCN2C(=O)c3[nH]nc(-c4ccccc4O)c3C2c2ccc(C)cc2)cc1OC (stereo unspecified) — lower, -39.7%
- COc1ccc(-c2[nH]ncc2CN(C)Cc2c(C)n[nH]c2C)c(OC)c1 — lower, -1.1%
- O=C(NCCc1ccccn1)c1nc(Cn2cc([N+](=O)[O-])cn2)no1 — lower, -0.758%
- Cc1ccccc1N1CC(C(=O)Nc2ccc3c(c2)OCO3)CC1=O (stereo unspecified) — higher, 19.2%
- COc1ccc(-c2csc3ncnc(N4CCN(S(=O)(=O)c5ccccc5C#N)CC4)c23)cc1 — lower, 0.197%
- CCCC(=O)N(CCN1CCOCC1)c1nc2ccc(OCC)cc2s1 — lower, 4.81%
- CC(=O)Nc1ccc(NC(=O)CSc2nnnn2-c2ccccc2F)cc1 — lower, 6.46%
- CCc1ccc(NC(=O)CS(=O)CC(=O)N2CCN(c3ccccc3F)CC2)cc1 (stereo unspecified) — lower, -24.2%
- Cc1nc(CN(C)C(=O)CC2C(=O)NCCN2Cc2ccc(F)cc2)cs1 (stereo unspecified) — lower, -3.13%
- CCOc1ccc(CN2CCN(Cc3c[nH]c4ccccc34)CC2)cc1 — lower, -8.28%
- COc1ccc2c(c1)C(NS(=O)(=O)OCC(Cl)(Cl)Cl)CCC2 (stereo unspecified) — lower, -9.1%
- O=C(CC1C(=O)NCCN1C(=O)c1ccc([N+](=O)[O-])cc1)Nc1cccc(Cl)c1 (stereo unspecified) — lower, -1.47%
- O=C(NCc1ccncc1)C1CCCN(S(=O)(=O)c2ccc(Br)cc2)C1 (stereo unspecified) — lower, -0.316%
- COc1ccc(NC(=O)CCCNC(=O)Cn2cnc3sc4c(c3c2=O)CCCC4)cc1OC — the same, 11.9%
- COc1ccc(-n2c(SCC(=O)OC(C)C)nnc2-c2ccccn2)cc1 — lower, 8.58%
- COc1ccc(CNC(=O)CCN2C(=O)c3ccccc3C2=O)cc1 — lower, -10.3%
- O=C(O)CC(c1ccccc1F)N1Cc2ccccc2C1=O (stereo unspecified) — higher, 13.5%
- COCCC(=O)N1CCC(Oc2ccc(C(=O)NCc3ccon3)cc2)CC1 — lower, -0.109%
- O=C(NCCCn1ccnc1)Nc1ccc(Cl)cc1Cl — lower, 1.19%
- COc1ccc(C(CNC(=O)COc2ccc([N+](=O)[O-])cc2)N2CCCCC2)cc1 (stereo unspecified) — lower, -1.04%
- CC(=O)NCC(=O)NC1CCCc2c1cnn2-c1ccccc1F (stereo unspecified) — lower, 11.1%
- COCCN(CCOC)C(=S)Nc1ccccc1Cl — lower, -20.1%
- Cc1c(Cl)cccc1NC(=O)CCC(=O)N/N=C/c1ccco1 — lower, 4.27%
- C=CCn1c(SCC(=O)NCCCO)nc2sc3c(c2c1=O)CCC3 — higher, 12.8%
- COc1ccc(NC(=S)N2CCC(NC(=O)c3cccc(F)c3)CC2)cc1 — lower, -21.7%
- COc1ccc(C(=O)NC2CCN(C(=S)Nc3ccccc3)CC2)cc1 — lower, -22.9%
- COc1ccc(NC(=O)C2C3CCC(O3)C2C(=O)O)cc1OC (stereo unspecified) — lower, -29.4%
- COc1cc(NC(=O)CCS(=O)(=O)c2ccc3c(c2)oc(=O)n3C)cc(OC)c1 — lower, 10.4%
- Cc1ccc(C(=O)N(CC(=O)NC2CCCC2)c2ccc(F)cc2)s1 — lower, -5.56%
- CCOc1c2ccc(C(=O)NCc3ccc4c(c3)OCO4)cc2nn1C — lower, -5.74%
- CCCc1nn2c(=O)cc(CSCC(=O)Nc3cccc(C)c3)nc2s1 — lower, -2.84%
- Cc1ccc2c(c1)c1ncn(Cc3ccc(F)cc3)c(=O)c1n2C — lower, -40.6%
- Cc1ccc2c(c1)c1ncn(CCC3=CCCCC3)c(=O)c1n2C — lower, 4.27%
- O=C(O)c1ccccc1-c1ccccc1C(=O)Nc1ccccc1Br — lower, -14.5%
- COc1cccc(C(=O)Nc2ccc(NC(=O)c3ccco3)cn2)c1 — higher, 25.9%
- O=C(Nc1ccc2nccnc2c1)c1ccco1 — higher, 43%
- Cc1cc(O)c(C2(O)C(=O)Nc3ccccc32)cc1C (stereo unspecified) — higher, 19.9%
- C/C(=N\NC(=O)c1ccc2ccccc2c1)c1cccnc1 — lower, -21.8%
- COc1ccc(CCNC(=O)Cc2ccc(C)cc2)cc1OC — lower, -20.3%
- COc1ccc(CCNC(=O)NS(=O)(=O)c2ccc(C)cc2)cc1OC — lower, -25.4%
- COc1cccc(CNC(=O)CN(C)S(=O)(=O)c2ccc3c(c2)c(=O)n(C)c(=O)n3C)c1 — lower, -14.9%
- CC(=O)Nc1ccc(NC(=O)CN2C(=O)COc3ccc(S(=O)(=O)N4CCCCC4)cc32)cc1 — lower, -1.03%
- CCOc1cccc(-c2nnc(SCC(=O)NC3CC3)n2C)c1 — lower, -31.3%
- OCCN1CCN(c2nnc(-c3ccccc3)c3ccccc23)CC1 — lower, -1.93%
- CCOc1ccc(N(CC(=O)NCCOc2ccccc2OC)S(=O)(=O)c2ccccc2)cc1 — lower, -29.8%
- O=C(CCCc1ccccc1)NCc1ccccc1 — higher, 16.2%
- CC(=O)c1ccc(N2CCN(C(=O)CCc3ccccc3)CC2)cc1 — higher, 23.9%
- Cc1ccccc1OCC(=O)Nc1nnc(S(=O)(=O)N2CCCC2)s1 — higher, 14.6%
- CCOc1cc(/C=N/Nc2cc(C)nc3ccc(C)cc23)ccc1O — lower, -24.7%
- COc1cccc(-c2nc3n(n2)C(c2ccccc2Cl)C(C(N)=O)=C(C)N3)c1 (stereo unspecified) — lower, 10.2%
- CC1=C(C(N)=O)C(c2ccc(F)cc2)n2nc(CCCO)nc2N1 (stereo unspecified) — lower, -6.31%
- Cc1ccc(C(=O)OCC(=O)NC(=O)Cc2ccccc2)c(O)c1 — lower, -14.9%
- COC(=O)c1oc2ccc(Br)cc2c1NC(C)=O — lower, -12.5%
- CN(C)C(=O)c1cc(Br)ccc1Cl — lower, 5.62%
- COc1ccc(CCNC(=O)CS(=O)(=O)Cc2nc(-c3ccc(C)cc3)oc2C)cc1OC — lower, -11.7%
- CCCCNC(=O)C1(O)c2ccccc2NC(=O)N1c1ccc(Cl)cc1 (stereo unspecified) — lower, 0.468%
- CCn1cc(/C=C(\NC(=O)c2cc(OC)c(OC)c(OC)c2)C(=O)N2CCN(C)CC2)c2ccccc21 — lower, 0.404%
- Cc1nc2ccc(C(=O)N/N=C/c3ccc(O)cc3)cc2[nH]1 — lower, 1.66%
- O=C(N/N=C/c1ccc(O)c2ccccc12)c1cccnc1 — lower, -14%
- O=C(NCC(=O)N1CCC2(CC1)NCCc1[nH]cnc12)c1ccc(Br)cc1 — lower, -10.7%
- CCOc1cc(/C=C/c2nc3ccccc3c(=O)[nH]2)cc(Br)c1OC — higher, 28.2%
- CCCn1c(C(O)c2ccc(OCC)cc2)nc2ccccc21 (stereo unspecified) — lower, -25.6%
- CCOC(=O)CSc1nnc(CNc2nc(-c3ccccc3)cs2)n1C — lower, 6.34%
- Cc1ccc(-c2csc(N3CCN(c4cc5c(cc4Cl)nc(-c4ccncc4)n5CCOCCO)CC3)n2)cc1 — lower, -30.6%

For Nc1nonc1-n1nnc(C(=O)N/N=C/c2cc(Br)ccc2O)c1CSC1=NCCS1, the Potency was 3.16 µM (active).
With Cc1ccc(/C=N/NC(=S)Nc2cccc(S(=O)(=O)N(C)C)c2)o1 the Potency was 1.26 µM (active).
With COc1ccc(-c2n[nH]c(C)c2-c2ccccc2OC)c(O)c1 the Potency was 8.91 µM (active).
With COc1ccc(-c2n[nH]c(C)c2-c2ccc(OC)c(OC)c2)c(O)c1 the Potency was 10 µM (active).
For C=C(C)COc1ccc(-c2n[nH]c(C)c2-c2ccccc2OC)c(O)c1, the Potency was 14.1 µM (active).
In the case of C=C(C)COc1ccc(-c2n[nH]c(C)c2-c2ccccc2)c(O)c1, the Potency is reported as 7.08 µM (active).
In the case of CCOc1ccc(-c2n[nH]c(C)c2-c2ccccn2)c(O)c1, the Potency is reported as 17.8 µM (active).
For Clc1ccc(C(Cn2ccnc2)OCc2ccsc2Cl)c(Cl)c1 (stereo unspecified), the Potency was 12.6 µM (active).
With COCCN(C(=S)Nc1cccc(Cl)c1C)C(C)c1ccco1 (stereo unspecified) the Potency was 7.94 µM (active).
With COc1ccccc1C1CCN(C(=S)Nc2ccc(Br)cc2)CC1 the Potency was 5.01 µM (active).
For C=CCNC(=O)c1ccc2c3n(nc2c1)-c1ccc(C)cc1CO3, the Potency was 7.08 µM (active).
With Cc1ccc2c(c1)c1ncnc(N3CCc4ccccc4C3)c1n2C the Potency was 15.8 µM (active).
In the case of O=C(Nc1ccc(NC(=O)c2cccs2)cn1)c1ccco1, the Potency is reported as 11.2 µM (active).
In the case of CC(NCc1nc2ccccc2n1C)C12CC3CC(CC(C3)C1)C2 (stereo unspecified), the Potency is reported as 5.01 µM (active).
With COc1ccc(CCNC(=S)NC(=O)/C=C/c2ccc(C)cc2)cc1OC the Potency was 3.16 µM (active).
With C=CCN1CCN(C(=O)CCCc2ccccc2)CC1 the Potency was 5.62 µM (active).
In the case of CC1=C(C(N)=O)C(c2ccc3c(c2)OCO3)n2nc(-c3cccc(C)c3)nc2N1 (stereo unspecified), the Potency is reported as 5.62 µM (active).
In the case of CC(=O)N/N=C(\C)c1ccc(Br)cc1Br, the Potency is reported as 10 µM (active).
For Cc1ccc(/C=N/NC(=O)C2=NNC(c3ccccc3)(c3ccccc3)C2)c(O)c1, the Potency was 1.26 µM (active).
With CCCn1c(C2CCCN2c2nc(-c3ccc(C)cc3)cs2)nc2cc(Cl)c(N3CCCCC3)cc21 (stereo unspecified) the Potency was 10 µM (active).
In the case of Nc1c(Cl)cc(-c2csc(N3CCCC3c3nc4cc(Cl)c(Cl)cc4n3CCOCCO)n2)cc1Cl (stereo unspecified), the Potency is reported as 14.1 µM (active).
CCCn1c(C(C)Nc2nc(-c3ccc(C)cc3)cs2)nc2cc(Cl)c(N3CCCCC3)cc21 (stereo unspecified) was tested, and the Potency was 7.08 µM (active).
In the case of CCCn1c(CCNc2nc(-c3ccc(OC)cc3)cs2)nc2ccccc21, the Potency is reported as 11.2 µM (active).

CCOc1cccc(-c2nn3c(-c4ccccn4)nnc3s2)c1 gave an activity change, negative = inhibition of -2.44% [at 10 µM].

Point of comparison: Cn1c(CNC(=O)C(C)(C)C)nc2ccccc21, activity change, negative = inhibition 20.1% [at 0.365 µM]. Against it:
- C=CCNC(=O)c1ccc(C)c(Br)c1 — lower, 5.36% [at 0.365 µM]
